Assay [1] in a line: compounds altering circadian rhythm period length – cell-based, LOPAC library, luminescence reporter (AID 2774).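 Note: values are relative to mean of DMSO wells on each plate.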 Particulars: circadian reporter cells, at 7 µM, actives lie on both sides.
Assay [2] in a line: compounds altering viability of human ES cells (AID 493140).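 Note: cells exposed to compounds for four days before counting.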 The note with it: human embryonic stem cell survival screen; stronger effect = higher value.
Assay [3] in a line: P. berghei load reduction in hepatocytes – cell-based, HepG2, luciferase luminescence, HepG2 viability, primary screen (AID 624349; in the data active = parasite load remaining mostly below about 12%, no sharp cut-off; inactive = mostly above about 10%;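 note: 100% = mean of DMSO negative control wells on the same plate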). The note with it: P. berghei liver stage in HepG2, luciferase luminescence, concentration not given here; parasite load remaining: stronger effect = lower value; viability: measured here: HepG2 viability without parasites.
Assay [4] deals with Hepatitis C virus NS3 helicase. Kind of assay: blockers of NS3h binding to ssDNA – biochemical, fluorescence polarization, LOPAC1280 library, primary screen (AID 687035; in the data active = inhibition above about 37%). The note with it: Purified HCV NS3 helicase, Cy5-dT15 ssDNA binding fluorescence polarization; stronger effect = higher value; concentration not given here. In general terms: In fluorescence polarisation assays a small probe gives low polarisation when free and higher when bound to something large.

Assay [5] is described as follows: compounds altering Cy5-DNA-NS3h complex signal – biochemical, LOPAC1280, artefact control for HCV NS3 helicase inhibitor project (AID 687037). Particulars: Cy5-DNA-NS3h complex fluorescence interference counterscreen. (In general: Counterscreens check selectivity or assay interference.)
A short description of assay [6]: Wnt pathway potentiators raising nuclear beta-catenin – imaging, WNT3A-conditioned medium, mouse C2C12, NPC library, primary screen (AID 1117326; in the data active = nuclear beta-catenin stimulation mostly above about 4.2%, no sharp cut-off; inactive = mostly below about 10%). The note with it: stronger effect = higher value.
Assay [7] concerns Neuropilin-2 / VEGF-C interaction (human). Kind of assay: small molecules blocking Neuropilin-2/VEGF-C interaction – biochemical, microplate binding format, z-score (AID 743281). The note with it: microplate NRP2/VEGF-C binding assay; stronger effect = lower value.
Assay [8] can be described thus: signal quenchers or enhancers, Cy5 substrate/SSB – biochemical, NIH Clinical Collection, E. coli SSB, artefact control for HCV NS3 helicase inhibitor project (AID 743268). Particulars: Cy5-oligo bound E. coli SSB, fluorescence interference.
Assay [9] concerns Hepatitis C virus NS3 helicase. Kind of assay: blockers of NS3h binding to DNA – biochemical, fluorescence polarization, NIH Clinical Collection, primary screen (AID 743270). The note with it: NS3 helicase binding to Cy5-dT15 DNA, stronger effect = higher value, concentration not given here.
Assay [10] deals with Single-stranded DNA-binding protein (Escherichia coli (strain K12)) (UniProt P0AGE0). The assay is described as follows: SSB-ssDNA binding inhibitors – biochemical, fluorescence polarization, NIH Clinical Collection, counter-screen for HCV NS3 helicase inhibitor project (AID 743271; in the data active = inhibition above about 28%). The note with it: E. coli SSB-DNA binding, stronger effect = higher value, concentration not given here.

A short description of assay [11]: compounds distorting NS3 helicase fluorescence signal – biochemical, NIH Clinical Collection, artefact control for HCV NS3 helicase inhibitor project (AID 743272).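 Note: HCV NS3 helicase with a Cy5 labelled single stranded DNA probe.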 The note with it: fluorescence interference counterscreen, HCV NS3 helicase assay; stronger effect = lower value.

Where “and” joins values, the source holds several entries; their conditions need not be identical. Equal entries are not always repeated. A structure can be active in one record and inactive in another. Calls of active or inactive are those of the source. Unless noted, the rule behind the calls is not given here.

For `CC1(C)NC(=O)N(c2ccc([N+](=O)[O-])c(C(F)(F)F)c2)C1=O`, the period change in assay [1] was 0.085 h (inactive). Further, the survival in assay [2] is 0.917 (inactive). Also, in [3], the parasite load remaining was 54.2% (inactive) and 50.4% (inactive) and 7.05% (inactive); the viability is 92.2% and 99% and 125%. Besides, in assay [4], the inhibition is -2% (inactive). In addition, the fluorescence ratio (interference) in assay [5] was 1 (inactive). Further, in assay [6] (at 10 µM), the nuclear beta-catenin stimulation was -0.3% (inactive). The nuclear beta-catenin stimulation in assay [6] (stimulation, at 2 µM) came out at 2.1%.

For the compound `COCCCC/C(=N\OCCN)c1ccc(C(F)(F)F)cc1`, the period change in assay [1] was -0.015 h (inactive). The survival in assay [2] is 6.67 (inactive). In assay [3], the parasite load remaining is 94.5% (inactive). For the same compound, the viability in assay [3] worked out at 63.8%. The compound was called inactive in assay [7]. For the same compound, the nuclear beta-catenin stimulation is 0.8% (inactive) in assay [6] (at 10 µM) and 0.4% in [6] (stimulation, at 2 µM).

Turning to `COc1ccccc1N1CCN(CC(O)COc2cccc3ccccc23)CC1` (stereo not drawn), the period change in assay [1] was 0.04 h (inactive). In addition, in assay [2], the survival is 8.25 (inactive). Moreover, the parasite load remaining in [3] is 54.9% (inactive) and 58.6% (inactive) and 42.9% (inactive). The viability in assay [3] is 66.8% and 61.4% and 114%. The inhibition in [4] was -2% (inactive); in assay [9], 5.15% (inactive); in [10], 5.29% (inactive). Besides, the fluorescence ratio (interference) in [5] is 1 (inactive). For the same compound, the fluorescence ratio is 0.97 (inactive) in assay [8] and 0.89 (inactive) in assay [11]. For the same compound, the z-score in assay [7] was 1.13 (inactive). For the same compound, the nuclear beta-catenin stimulation in assay [6] (at 10 µM) is 1.5% (inactive); in [6] (stimulation, at 2 µM), 1.7%.

With `Nc1nc2c(ncn2COC(CO)CO)c(=O)[nH]1`, the period change in [1] was -0.27 h (inactive). The survival in assay [2] was 3.83 (inactive). Further, in assay [3], the parasite load remaining is 53.7% (inactive) and 86.2% (inactive) and 12.5% (inactive). Besides, the viability in assay [3] was 114% and 95.7% and 65%. Moreover, the inhibition in [4] was -2% (inactive); in [9] it was -3.18% (inactive); in [10], -2.76% (inactive). The fluorescence ratio (interference) in assay [5] is 1 (inactive). Further, the fluorescence ratio in assay [8] was 1.03 (inactive); in assay [11], 1.02 (inactive). Besides, the nuclear beta-catenin stimulation was 1.2% (inactive) in assay [6] (at 10 µM) and 1.2% in assay [6] (stimulation, at 2 µM).

For `NCCS`, the period change in assay [1] was 0.02 h (inactive). In assay [3], the parasite load remaining is 22.7% (inactive) and 38.2% (inactive); the viability was 94.3% and 106%. The inhibition in assay [4] was -2% (inactive). The fluorescence ratio (interference) in assay [5] is 1 (inactive). Further, in assay [6] (at 10 µM), the nuclear beta-catenin stimulation was 0.2% (inactive). In addition, in [6] (stimulation, at 2 µM), the nuclear beta-catenin stimulation worked out at 3.8%.

Regarding `O=C1CCc2cc(OCCCCc3nnnn3C3CCCCC3)ccc2N1`, the period change in assay [1] is 0.02 h (inactive). Moreover, the parasite load remaining in assay [3] was 56.8% (inactive) and 129% (inactive) and 31.4% (inactive). The viability in assay [3] is 104% and 87.2% and 96.2%. Moreover, the inhibition in [4] is -1% (inactive). In [5], the fluorescence ratio (interference) was 1 (inactive). Besides, the nuclear beta-catenin stimulation was 1.1% (inactive) in [6] (at 10 µM) and 1% in assay [6] (stimulation, at 2 µM).

In the case of `CCN(CC)CCNC(=O)c1ccc(NC(C)=O)cc1`, the period change in [1] was 0.01 h (inactive). In addition, in [3], the parasite load remaining is 46.9% (inactive) and the viability stood at 102%. Moreover, in assay [4], the inhibition is -3% (inactive). In assay [5], the fluorescence ratio (interference) was 1 (inactive). Further, the nuclear beta-catenin stimulation in assay [6] (at 10 µM) is -1.2% (inactive). The nuclear beta-catenin stimulation in assay [6] (stimulation, at 2 µM) was 1%.

Regarding `CC(=O)[C@@]1(O)CC[C@H]2[C@@H]3C[C@H](C)C4=CC(=O)C=C[C@]4(C)[C@@]3(F)[C@@H](O)C[C@@]21C`, the survival in assay [2] is 6.17 (inactive). In [3], the parasite load remaining was 127% (inactive) and the viability stood at 102%. Also, the nuclear beta-catenin stimulation in assay [6] (at 10 µM) was 2.3% (inactive). Also, the nuclear beta-catenin stimulation in assay [6] (stimulation, at 2 µM) came to 0.2%.

For `Cc1ccc(S(=O)(=O)NC(=O)NN2CC3CCCC3C2)cc1` (stereo not drawn), in assay [2], the survival is 5.67 (inactive). The nuclear beta-catenin stimulation was 0.7% (inactive) in assay [6] (at 10 µM) and 1.2% in assay [6] (stimulation, at 2 µM).

As to `OCc1cc(C(O)CNCCCCCCOCCCCc2ccccc2)ccc1O` (stereo not drawn), the period change in assay [1] is -0.06 h (inactive). For the same compound, in assay [3], the parasite load remaining was 94.7% (inactive) and 45.6% (inactive) and 21.7% (inactive). Moreover, the viability in assay [3] was 96% and 67.2% and 65.5%. Besides, the inhibition in assay [4] is 2% (inactive); in assay [9], -1.97% (inactive); in assay [10], -2.76% (inactive). The fluorescence ratio (interference) in assay [5] is 1 (inactive). The fluorescence ratio in assay [8] was 0.98 (inactive); in assay [11], 1.01 (inactive). For the same compound, the z-score in assay [7] was -0.654 (inactive). In addition, the nuclear beta-catenin stimulation was 2.7% (inactive) in [6] (at 10 µM) and 0.3% in assay [6] (stimulation, at 2 µM).

`Cc1cn([C@H]2C=C[C@@H](CO)O2)c(=O)[nH]c1=O`: in assay [1], the period change was -0.14 h (inactive). Moreover, the parasite load remaining in [3] is 72.2% (inactive) and 110% (inactive). The viability in assay [3] is 107% and 74.4%. The inhibition was -2% (inactive) in assay [4]; -3.56% (inactive) and -2.27% (inactive) in assay [9]; -0.87% (inactive) and -5.05% (inactive) in assay [10]. Moreover, in assay [5], the fluorescence ratio (interference) is 1 (inactive). Further, the fluorescence ratio in [8] was 1.04 (inactive) and 0.101 (active); in [11], 0.98 (inactive) and 1.04 (inactive). Besides, in assay [7], the z-score was 0.0189 (inactive). Also, the nuclear beta-catenin stimulation in assay [6] (at 10 µM) is -0.2% (inactive); in [6] (stimulation, at 2 µM) it was 1.1%.

With `COc1ccccc1OCC(O)CN1CCN(CC(=O)Nc2c(C)cccc2C)CC1` (stereo not drawn), the period change in assay [1] is 0 h (inactive). The figures for the inhibition in assay [4], in assay [9] and in assay [10] were -7% (inactive), -3.56% (inactive) and -4.72% (inactive), respectively. Besides, the fluorescence ratio (interference) in assay [5] was 0.9 (inactive). Besides, the fluorescence ratio in assay [8] is 1.02 (inactive); in assay [11] it was 0.9 (inactive). Moreover, in assay [7], the z-score is 0.514 (inactive). The nuclear beta-catenin stimulation in assay [6] (at 10 µM) is 2.5% (inactive); in [6] (stimulation, at 2 µM), 1.4%.

Take `O=C1C(=O)c2ccccc2C(O)=C1C1CCC(c2ccc(Cl)cc2)CC1` (stereo not drawn): in assay [2], the survival is 8.83 (inactive). In addition, the nuclear beta-catenin stimulation in assay [6] (at 10 µM) was 2.2% (inactive); in assay [6] (stimulation, at 2 µM), -1%.

As to `Nc1nnc(-c2cccc(Cl)c2Cl)c(N)n1`, the period change in [1] was -0.15 h (inactive). Also, in assay [3], the parasite load remaining is 90.9% (inactive) and 119% (inactive) and 49.7% (inactive). The viability in assay [3] was 105% and 77.7% and 112%. Further, the inhibition in [4] is -5% (inactive); in [9] it was 0.4% (inactive); in [10], -1.64% (inactive). In addition, the fluorescence ratio (interference) in assay [5] is 1 (inactive). Also, the fluorescence ratio in [8] was 1.03 (inactive); in assay [11], 0.99 (inactive). The z-score in assay [7] was -0.624 (inactive). The nuclear beta-catenin stimulation in assay [6] (at 10 µM) is 0.7% (inactive); in [6] (stimulation, at 2 µM), 0.5%.

By viability is commonly meant a read-out of living cells in per cent, often relative to untreated cells. For orientation: inhibition means the change of the read-out against control, counted positive when it falls.

Values taken from PubChem BioAssay.
